Consider seven compounds from PubChem BioAssay AID540350 (National Center for Advancing Translational Sciences (NCATS), 2011).

The other results are listed elsewhere or left out. Records with an inconclusive call do not appear. Activity calls are given as the source filed them. Calls come from the whole dose curve; as a rule, active = well fitted inhibition curve with a large enough effect; inconclusive = small, poorly fitted or top-dose-only effect; inactive = no such curve, though single readings can be large or run the other way.

This experiment addresses 4'-phosphopantetheinyl transferase Sfp (Bacillus subtilis (strain 168)) (UniProt P39135). The experiment is described as follows: qHTS Assay for Inhibitos of Bacillus subtilis Sfp phosphopantetheinyl transferase (PPTase): Chemistry Optimization Followup. The conditions noted are these: purified Sfp PPTase enzyme activity. The text has this: The covalent attachment of a phosphopantetheinyl (4'-PP) arm to a variety of synthases and other proteins is a key posttranslational protein modification. The 4'-PP is installed on the proteins post-translationally from coenzyme A (CoA) on a conserved serine residue by action of phosphopantetheinyl transferase (PPTase) enzymes. Phosphopantetheinylation is essential for synthase activity, and removal of the PPTase gene precludes natural product synthesis in microorganisms, or in the case of fatty acid biosynthesis, renders the organism unviable. PPTase enzymes belong to a distinct structural superfamily. Within bacteria, these enzymes are grouped into two classes based upon primary structure, the AcpS-Type and Sfp-Type PPTases.
Sfp-type PPTases, corresponding to an activator of surfactin production in Bacillus subtilis, are responsible for modifying type I polyketide and nonribosomal peptide synthases of prokaryotes. Sfp-type PPTases are responsible for the activation of a variety of pathogen-associated virulence factors. Among these compounds are toxins such as mycolactone from Mycobacterium ulcerans, siderophores such as vibriobactin from Vibrio cholerae or mycobactin from Mycobacterium tuberculosis, as well as the mycolic acids which form the waxy cell wall of Mycobacteria. The biosyntheses of these natural products are considered attractive targets for drug design.
In search of small molecule Sfp-PPTase inhibitors, a fluorescence quenching assay was developed for detection of Bacillus subtilis Sfp-PPTase enzymatic activity in a miniaturized high-throughput format. The consensus ybbr acceptor peptide […] was N-terminally labeled with Black Hole Quencher-2 (BHQ-2) and used in combination with rhodamine-labeled coenzyme A as a co-substrate.
Inhibition of Sfp-PPTase was detected by recording the fluorescence intensity change over a 30-minute reaction period at a 525 nm excitation and 598 nm emission. Reagents were supplied by Michael Burkart and Timothy Foley, University of California at San Diego.
NIH Chemical Genomics Center [NCGC]
NIH Molecular Libraries Probe Centers Network [MLPCN]
Assay Submitter (PI): Michael Burkart, University of California, San Diego
3 uL of Sfp-PPTase enzyme (final concentration 15 nM) and 1 uL of substrate mixture (final concentration for rhodamine-CoA and BHQ-2-YbbR 5 uM and 12.5 uM, respectively) dispensed in columns 1, 2, 5 - 48. Columns 1 and 2 used to generate neutral control (uninhibited reaction)
Three uL of reagents, consisting of buffer (in columns 3 and 4 as negative control) and Sfp-PPTase (in columns 1, 2, 5 - 48) were dispensed into 1,536-well Greiner black solid bottom plate. Compounds (23 nL) were transferred via Kalypsys pintool equipped with 1,536-pin array. The plate was incubated for 15 min at room temperature, followed by the addition of 1 uL substrate to start the reaction. The plate was then centrifuged at 1000 rpm for 15 seconds, and the fluorescence intensity recorded on a ViewLux High-throughput CCD imager (Perkin-Elmer) using standard BODIPY optics (525 nm excitation and 598 nm emission). The plate was then incubated for 30 minutes, and a second read on the ViewLux was performed. The fluorescence intensity difference over the 30-minute period was used to calculate the respective reaction rate for each well.
On the technique in general: qHTS replaces the single test concentration by a dilution series.
As to `Cc1cc(C)nc(NC(=S)N2CCN(c3cccc(C#N)c3)CC2)c1`, the Potency was 5910 nM (active).
Turning to `Cc1cc(C)nc(NC(=S)N2CCN(c3ccc(Cl)cc3F)CC2)c1`, the Potency is 1870 nM (active).
As for `Cc1cc(C)nc(NC(=S)N2CCN(c3ccc(Cl)cc3C(F)(F)F)CC2)c1`, the Potency is 2960 nM (active).
In the case of `Cc1ccc(N2CCN(C(=S)Nc3cc(C)ccn3)CC2)cc1`, the Potency was 6630 nM (active).
For the compound `COc1ccnc(NC(=S)N2CCN(c3ncc(C(F)(F)F)cc3Cl)CC2)c1`, the Potency is 2640 nM (active).
For `Cc1cc(C)nc(NC(=S)N2CCN(c3cccc(C(F)(F)F)c3)CC2)c1`, the Potency is 1670 nM (active).
The value for `Cc1cc(C)nc(NC(=S)N2CCN(c3ccc4nonc4c3)CC2)c1` was 7440 nM (active).
